# Assay outcomes as filed in PubChem BioAssay.
# Compounds with a hit are over-represented: about 19% of the library has one in this group of screens.
# Cycloheximide cs = affects cycloheximide protein synthesis inhibition readout, counter-screen; cell reporter, cycloheximide protein synthesis inhibition counterscreen; max response, %; 300,000 compounds, 12% hits; in the data active means max response mostly above about 13%, no sharp cut-off; inactive means mostly below about 14%; further: read at 38.3 µM for the half of the compounds with a filed dose
# LASV entry inh = inhibitors of Lassa virus binding or cell entry; Potency, µM (top dose mostly 37.9 µM), actives largely listed as inhibitors; 300,000 compounds, 1.2% hits; Lassa virus pseudotype entry inhibition, cell reporter; calls by dose curve; tested in HEK293 cells; further: nearly all actives have a fitted effect of over 50% in size
# Pf growth 96h = inhibits malaria parasite growth, 96 h; 320,000 compounds, 6.9% hits; Potency, µM (doses to about 28.7 µM), actives largely listed as inhibitors; P. falciparum luciferase reporter growth, 96 h; AID 504834
#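 Delayed-death screen, second-generation endpoint: infected erythrocytes, 2% hematocrit, 0.05% parasitemia final; 96 hours at 37 C, 5% CO2; luciferase detection reagent; luminescence decrease equals reduced growth.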
# Pf growth 48h = inhibits P. falciparum growth in the first generation, 48 h | P. falciparum luciferase growth in erythrocytes, 48 h | Potency, µM (highest dose often 28.7 µM), hits mostly inhibitors | 310,000 compounds, 5.9% hits | AID 504832
#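 Cell-based growth assay: transgenic P. falciparum expressing firefly luciferase, cultured in red cells within RPMI 1640 containing 0.5% w/v Albumax, 24 mM bicarbonate and gentamycin. A drop in luciferase activity indicates inhibition.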
# Shiga toxin inh = blocks Shiga toxin action in Vero cells. Vero cells, Shiga toxin protein synthesis inhibition reporter. inhibition, % at 38.7 µM. 290,000 compounds, 9.2% hits. AID 2315; in the data active means inhibition mostly above about 28%, no sharp cut-off; inactive means mostly below about 43%
# MARV entry inh = blocks Marburg virus binding to or entry into cells; AID 540276; Potency, µM (doses to about 37.8 µM), actives largely listed as inhibitors; 300,000 compounds, 1.8% hits; Marburg virus pseudotyped entry inhibition, cell reporter; calls by dose curve; tested in HEK293 cells
# Hits are given with their value; – = inactive; ? = inconclusive; · = no result given; ! = not active in a repeat; [ ] = remark or other dose. Unless noted, the call rests on the fitted dose curve; in most records, active means well fitted inhibition curve with a large enough effect; inconclusive means small, poorly fitted or top-dose-only effect, or another doubt; inactive means no such curve, though single readings can be large or run the other way.
SMILES,Cycloheximide cs,LASV entry inh,Pf growth 96h,Pf growth 48h,Shiga toxin inh,MARV entry inh
CC(C)CNC(=S)NC1CC2CCC(C1)N2Cc1ccccc1 (stereo not given),–,–,–,?,–,0.65µM
COc1cccc(CC(=O)N2CCCC(CO)(Cc3ccc(F)cc3F)C2)c1 (stereo not given),–,·,8.28µM,–,–,·
Cc1cc(=O)[nH]c(N/N=C/c2c(F)c(F)c(F)c(F)c2F)n1,–,·,–,·,–,·
Cc1ccc(S(=O)(=O)N2CCN(c3nc(C)nc4sc5c(c34)CCC(C)C5)CC2)cc1 (stereo not given),–,·,7.4µM,?,–,·
CC(=O)c1c(C)oc2ccc(N(C(C)=O)S(=O)(=O)c3cccc([N+](=O)[O-])c3)cc12,–,·,–,–,–,·
COc1cc(C2CC(=O)Oc3c(C(CCN4CCCC(C)C4)c4ccc(N(C)C)cc4)c(OC)cc(OC)c32)cc(OC)c1OC (stereo not given),–,·,?,13µM,–,·
COc1ccccc1-c1cc(C(=O)N/N=C/c2sccc2C)c2ccccc2n1,–,?,1.9µM,1.9µM,–,13µM
Cc1ccc(/C=C/C(=O)O)cc1S(=O)(=O)Nc1ccccc1C(=O)O,–,–,10µM,–,–,–
Cc1csc(NC(=O)c2ccccc2C(=O)O)n1,–,–,·,–,–,–
C=CCn1c(SCC(=O)NC2CCS(=O)(=O)C2)nnc1-c1ccncc1 (stereo not given),–,–,–,2.6µM,–,–
CCCCc1c(C)nc2c(-c3ccc(OC)cc3)c(C)[nH]n2c1=O,·,–,·,·,·,–
O=C(N/N=C/c1ccncc1)C12CC3CC(CC(C3)C1)C2,–,·,–,–,–,–
CC(C)CSC1=NSC2=NC(=O)/C(=C\c3coc4ccccc4c3=O)C(=N)N12,27,–,–,–,71,?
Cn1c(-c2ccccc2)cnc1NCc1ccccc1,11,·,–,–,·,·
C#CC[N+]1(CC#Cc2cccc3ccccc23)CCOCC1,–,–,–,3.7µM,–,?
CC(C)(C)NC(=O)c1ccc2c(c1)C(=O)N(C1CCCCC1)C2=O,48.3,–,–,–,79.5,–
COc1ccccc1C(=O)NNC(=S)NC(=O)c1cc(OC)c(OC)c(OC)c1,–,·,13.1µM,–,–,·
Cc1ccc(N(CC(=O)NC(C)c2ccccc2)S(=O)(=O)c2cccs2)cc1 (stereo not given),–,–,?,·,–,–
Cc1cc(O)c(-c2cc(C(=O)Nc3sc4c(c3C(=O)NCc3ccco3)CCC4)[nH]n2)cc1C,–,·,1.9µM,1.2µM,–,·
CCCc1nc(SCC(=O)NCc2ccco2)c2c(=O)n(C)c(=O)n(C)c2n1,–,·,–,–,–,·
CC1CCCCN1C(=O)NC12CC3CC(CC(C3)C1)C2 (stereo not given),–,–,–,·,–,–
CC(C)(C)c1cc(NC(=O)c2ccco2)n(-c2ccccc2)n1,–,–,–,?,–,–
Cc1cc(C)c2nc(N3CCN(C)CC3)c(C#N)cc2c1,–,–,?,–,–,?
C/C(=N\N(Cc1ccccc1)c1ccccc1)c1cccnc1,–,·,13µM,8.3µM,–,·
Nc1cc2c3c(cccc3c1)C(=O)N(CCN1CCCC1)C2=O,–,?,5.9µM,12µM,–,6.3µM
SMILES,Cycloheximide cs,LASV entry inh,Pf growth 96h,Pf growth 48h,Shiga toxin inh,MARV entry inh
COCc1[nH]nc2c1C1(CCC3(CC1)OCCO3)C(C#N)=C(N)O2,–,–,?,–,–,–
O=C(NC1CC2CCCC(C1)N2C1CC1)NC12CC3CC(CC(C3)C1)C2 (stereo not given),–,·,–,–,–,–
CC(C)(C)OC(=O)NCCCC(CCCNC(=O)OC(C)(C)C)C(=O)O,–,–,·,–,–,–
COCCNC(=O)C(C)OC(=O)C1=Cc2ccccc2OC1 (stereo not given),15,·,?,–,–,·
CNS(=O)(=O)c1ccc(N2CCCC2)c([N+](=O)[O-])c1,–,·,–,–,–,·
Cc1ccc(-c2cc(C(=O)O)c3cc(Br)ccc3n2)o1,–,–,–,–,–,–
COc1ccc(CNc2ncnc3ccc(-c4c(C)noc4C)cc23)cc1,–,·,·,·,–,·
CC(=O)c1c(C)[nH]c(C(=O)Nc2cc(C)cc(C)c2)c1C,–,–,5.86µM,·,–,–
Cc1ccc(-c2nnc(Nc3ccc(O)cc3)c3ccccc23)cc1S(=O)(=O)N1CCCCC1,·,–,·,·,·,·
